Test results taken from publication PMC10726135, “HNF4α isoforms regulate the circadian balance between carbohydrate and lipid metabolism in the liver”.
In all, about 18,000 sequences were measured (“log2 normalized intensity”: median about 0.36, highest 2% from about 7.3 on). The sample as a whole holds a higher share of the highest values than the screen did.

Target: T1, HNF4alpha8 (COS-7 nuclear extract) (Homo sapiens, UniProt P41235-5 1-452)
T1 sequence: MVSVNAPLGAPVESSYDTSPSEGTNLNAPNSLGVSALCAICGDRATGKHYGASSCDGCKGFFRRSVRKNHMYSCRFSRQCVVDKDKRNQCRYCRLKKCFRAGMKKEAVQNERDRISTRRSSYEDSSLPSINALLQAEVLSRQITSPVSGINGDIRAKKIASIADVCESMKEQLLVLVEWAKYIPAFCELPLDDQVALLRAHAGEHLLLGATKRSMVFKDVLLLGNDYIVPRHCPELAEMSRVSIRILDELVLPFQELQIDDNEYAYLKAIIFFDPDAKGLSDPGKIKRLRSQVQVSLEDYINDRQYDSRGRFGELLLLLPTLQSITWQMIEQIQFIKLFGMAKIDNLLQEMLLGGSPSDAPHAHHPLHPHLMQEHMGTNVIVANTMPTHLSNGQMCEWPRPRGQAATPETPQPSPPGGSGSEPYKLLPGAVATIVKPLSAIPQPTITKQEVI
Assay: protein-binding microarray; COS-7 nuclear extract on double-stranded Agilent 4x180k PBM; binding buffer, salt, pH and temperature not given in the material; high values mean tight binding
Conditions: chain copies: 2; label: 3' end of strand 1 on the slide; dsDNA, one strand shown
Outline: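 Binding signal was defined as the normalized, background-corrected gProcessedSignal reported by Agilent software. It came from nuclear extracts of COS-7 cells transiently transfected with a human HNF4α isoform expression vector, applied to a custom Agilent SurePrint G3 4x180k array. That array held ~44,000 test sequences in quadruplicate as double-stranded ~60-nt oligonucleotides, and bound HNF4α was imaged at 2-µm resolution on an Agilent G2565CA scanner.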

Question: Which binding signal does the source give for “GGACTTTGGTGTCTGACAGATAAGATTTGGGCCTAGGGAGATTAGAGTATCGGTCGA” here?
Answer: 2.62 log2 normalized intensity

Question: Which binding signal does the source give for “TAAGTCACTGGGCTGATGACCTTTGACTGAGCCTAGGGAGATTAGAGTATCGGTCGA” here?
Answer: 7.85 log2 normalized intensity

Question: “AGATGGGGTGAACTTTGGACCACATATAGAGCCTAGGGAGATTAGAGTATCGGTCGA” was tested. Which binding signal did it give?
Answer: 7.98 log2 normalized intensity

Question: Which binding signal does the source give for “TGAGCACATTCTTCAATATCAGTGGCACTCGCCTAGGGAGATTAGAGTATCGGTCGA” here?
Answer: 0.295 log2 normalized intensity

Question: How did the binding signal turn out when “GTCAAGTAGAGACCTGTCTTCCTGGTGACCGCCTAGGGAGATTAGAGTATCGGTCGA” was run?
Answer: 2.25 log2 normalized intensity

Question: With “CTACAGGGTATGAATTTAACCTTTGCTCTCGCCTAGGGAGATTAGAGTATCGGTCGA” as the sequence, how does the binding signal read?
Answer: 7.57 log2 normalized intensity

Question: How did the binding signal turn out when “AGCAGCATAAAGGACTTTCAACCCTGTGATGCCTAGGGAGATTAGAGTATCGGTCGA” was run?
Answer: 3.89 log2 normalized intensity

Question: For “TGGACTGTTCAAGACCAAAGGTCATGGCAAGCCTAGGGAGATTAGAGTATCGGTCGA”, which binding signal is on record?
Answer: 5.58 log2 normalized intensity

Question: With “CATCATAAACCCGATCCTTACTATTAGGTCGCCTAGGGAGATTAGAGTATCGGTCGA” as the sequence, how does the binding signal read?
Answer: 1 log2 normalized intensity

Question: “CTTGGGGTCAAAGTACATCCCCTAAAACATGCCTAGGGAGATTAGAGTATCGGTCGA” was tested. Which binding signal did it give?
Answer: 6.61 log2 normalized intensity

Question: With “ACCTCTCTGATGCCATGATAAGCAGTGTGGGCCTAGGGAGATTAGAGTATCGGTCGA” as the sequence, how does the binding signal read?
Answer: 0.716 log2 normalized intensity

Question: For “GAGCAAAGGGCATGGAGGATTTAGATAACAGCCTAGGGAGATTAGAGTATCGGTCGA”, which binding signal is on record?
Answer: 0.728 log2 normalized intensity

Question: How did the binding signal turn out when “TTGAAGAAATGGTGGACTTTGTAGCTCAAAGCCTAGGGAGATTAGAGTATCGGTCGA” was run?
Answer: 4.79 log2 normalized intensity

Question: With “AGCGATCATGGGTGACCCGTTAAGAATGAGGCCTAGGGAGATTAGAGTATCGGTCGA” as the sequence, how does the binding signal read?
Answer: 1.24 log2 normalized intensity

Question: Which binding signal does the source give for “GGCTGCAGAGGTTTCGCAAGGACGTGACCTGCCTAGGGAGATTAGAGTATCGGTCGA” here?
Answer: 3.33 log2 normalized intensity

Question: With “TTGCCCCTTTGACCCTCGGGCCTCCCTAGAGCCTAGGGAGATTAGAGTATCGGTCGA” as the sequence, how does the binding signal read?
Answer: 4.81 log2 normalized intensity

Question: “AGCATGTTTGGTGACCCGTGACCCTCAGGAGCCTAGGGAGATTAGAGTATCGGTCGA” was tested. Which binding signal did it give?
Answer: 3.82 log2 normalized intensity

Question: “CCATTTATAAGAAACTGCTCCTGCTTGGGAGCCTAGGGAGATTAGAGTATCGGTCGA” was tested. Which binding signal did it give?
Answer: -0.881 log2 normalized intensity

Question: With “ACTTTGGACCTTTGTGTGTGTGTGTGTGTGGCCTAGGGAGATTAGAGTATCGGTCGA” as the sequence, how does the binding signal read?
Answer: 3.49 log2 normalized intensity

Question: Which binding signal does the source give for “AGGTTCCTCGCCTATGGTATGTATGGAATGGCCTAGGGAGATTAGAGTATCGGTCGA” here?
Answer: 2.2 log2 normalized intensity

Question: Which binding signal does the source give for “CCATTTTGGACTTTGACCTCCAAAATTATAGCCTAGGGAGATTAGAGTATCGGTCGA” here?
Answer: 10.9 log2 normalized intensity

Question: “GTGCAAAGGCCTTAAAGTGTAAATATTTGAGCCTAGGGAGATTAGAGTATCGGTCGA” was tested. Which binding signal did it give?
Answer: 0.546 log2 normalized intensity

Question: “CCCCAAAAACTTGGACTCTATAGCCTATGCGCCTAGGGAGATTAGAGTATCGGTCGA” was tested. Which binding signal did it give?
Answer: 2.66 log2 normalized intensity

Question: “CTTACGGCCCTGTGGTGTTCGCTAAGATGTGCCTAGGGAGATTAGAGTATCGGTCGA” was tested. Which binding signal did it give?
Answer: 0.705 log2 normalized intensity

Question: Which binding signal does the source give for “GATGATCATGGCTCACTGCACCTTGACCTCGCCTAGGGAGATTAGAGTATCGGTCGA” here?
Answer: 8.12 log2 normalized intensity

Question: How did the binding signal turn out when “CCGGACATGGAGAGGTGAGACACGTGTGCCGCCTAGGGAGATTAGAGTATCGGTCGA” was run?
Answer: -0.118 log2 normalized intensity

Question: “GGATTTTTTCTTGGACTTTGGTCATCCTTTGCCTAGGGAGATTAGAGTATCGGTCGA” was tested. Which binding signal did it give?
Answer: 7.39 log2 normalized intensity

Question: With “CAATCAGCCTTAGGTATGCCCCATGGTAAGGCCTAGGGAGATTAGAGTATCGGTCGA” as the sequence, how does the binding signal read?
Answer: 1.49 log2 normalized intensity

Question: How did the binding signal turn out when “CCCCTTCTTAACATCAGAAGTTGGACTTTGGCCTAGGGAGATTAGAGTATCGGTCGA” was run?
Answer: 8.31 log2 normalized intensity

Question: With “GAGGCCAGTTTGACCTTTGCATTCTTACCCGCCTAGGGAGATTAGAGTATCGGTCGA” as the sequence, how does the binding signal read?
Answer: 7.03 log2 normalized intensity

Question: With “GGCGGCTAGTGTACAGGTGACCTTTGGAATGCCTAGGGAGATTAGAGTATCGGTCGA” as the sequence, how does the binding signal read?
Answer: 9.41 log2 normalized intensity

Question: With “CCCTCGACCTTTGCCCTCCATAAGGGGGAGGCCTAGGGAGATTAGAGTATCGGTCGA” as the sequence, how does the binding signal read?
Answer: 6.74 log2 normalized intensity

Question: “AATTCTTAAGCCAAAGTCCAAGTTGGTGAGGCCTAGGGAGATTAGAGTATCGGTCGA” was tested. Which binding signal did it give?
Answer: 3.81 log2 normalized intensity

Question: “GATGCTAGGTTTGTGAGTCCAAAGGTCAGCGCCTAGGGAGATTAGAGTATCGGTCGA” was tested. Which binding signal did it give?
Answer: 9.81 log2 normalized intensity

Question: For “CTCCTGGACTTTGGTCTCATGGGCCTAAACGCCTAGGGAGATTAGAGTATCGGTCGA”, which binding signal is on record?
Answer: 5.27 log2 normalized intensity

Question: For “CTGACAAGTATCTCGGTCAAACCTTTGACCGCCTAGGGAGATTAGAGTATCGGTCGA”, which binding signal is on record?
Answer: 6.35 log2 normalized intensity

Question: For “ATCACATTCTAATCCTCTGGTCTTTGCCCCGCCTAGGGAGATTAGAGTATCGGTCGA”, which binding signal is on record?
Answer: 5 log2 normalized intensity

Question: With “ACTTTGGACTTGGGACTTTCGAGTTAATGCGCCTAGGGAGATTAGAGTATCGGTCGA” as the sequence, how does the binding signal read?
Answer: 4.67 log2 normalized intensity

Question: “TTGAATTCCTTCTTCTTCTGGGGACTTCGGGCCTAGGGAGATTAGAGTATCGGTCGA” was tested. Which binding signal did it give?
Answer: 2.16 log2 normalized intensity

Question: For “GTCAAAAGGTGTATGTGGACTTTCAACTGCGCCTAGGGAGATTAGAGTATCGGTCGA”, which binding signal is on record?
Answer: 6.13 log2 normalized intensity

Question: Which binding signal does the source give for “TATCTTGTGACCTTTGACTCATTATCCCCCGCCTAGGGAGATTAGAGTATCGGTCGA” here?
Answer: 7.09 log2 normalized intensity

Question: With “TCTTATGTCCCTCCTGACCTTTGGACTTGAGCCTAGGGAGATTAGAGTATCGGTCGA” as the sequence, how does the binding signal read?
Answer: 10.6 log2 normalized intensity
